# An excerpt weighted towards active compounds, which were near 2.4% of everything screened.
# D2 ag-1: agonists of human D2 dopamine receptor (beta-arrestin); AID 624465; P14416; DiscoveRx PathHunter D2 beta-arrestin, luminescence, 90 min; 100% = 57 uM dopamine signal; 360,000 compounds, 0.084% hits; activation, % (test concentration not listed); in the data active = activation above about 40%; inconclusive = between about 15% and that limit
# Target sequence (P14416 whole entry, looked up): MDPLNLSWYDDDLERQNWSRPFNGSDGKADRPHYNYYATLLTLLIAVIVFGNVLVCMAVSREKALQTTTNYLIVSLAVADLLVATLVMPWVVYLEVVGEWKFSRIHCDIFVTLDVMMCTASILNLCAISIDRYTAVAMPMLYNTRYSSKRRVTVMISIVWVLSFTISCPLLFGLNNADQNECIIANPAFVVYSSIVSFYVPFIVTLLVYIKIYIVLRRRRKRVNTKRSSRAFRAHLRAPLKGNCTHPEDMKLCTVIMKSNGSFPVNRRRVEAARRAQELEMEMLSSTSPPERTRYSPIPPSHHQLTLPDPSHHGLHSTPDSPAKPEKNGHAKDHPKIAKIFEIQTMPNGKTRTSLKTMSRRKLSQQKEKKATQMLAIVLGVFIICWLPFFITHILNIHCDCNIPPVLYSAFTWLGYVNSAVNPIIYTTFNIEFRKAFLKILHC
#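 Agonist mode: compounds alone added to overnight-plated D2 PathHunter cells for 90 min at 37 C, with 57 uM final dopamine (EC100) defining full response. Beta-arrestin recruitment detected by chemiluminescent reagent, read after 1 h at ambient temperature.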
# D2 PAM-1: human D2 receptor positive allosteric modulation | potentiation, % (test concentration not listed) | 360,000 compounds, 0.23% hits | AID 624464 | DiscoveRx D2 beta-arrestin cells, luminescence, 90 min; 100% = 57 uM dopamine signal; in the data active = potentiation above about 50%; inconclusive = mostly about 30% to 49%
#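 PathHunter D2 cells, attached overnight at 37 deg C, received compound in DMSO plus dopamine at EC20 (50 nM final) for 90 min at 37 deg C. Beta-arrestin recruitment was read as luminescence after 1 h with detection reagent at ambient temperature.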
# D2 antag: D2 dopamine receptor (human) antagonism | HEK293 TREx D2 cells, calcium flux, dopamine EC80 | inhibition, % at 10 µM | 340,000 compounds, 2% hits | P14416; in the data active = inhibition above about 30%; inactive = below that, where a call was filed
#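 In this primary screen, negative modulation is detected by tracking calcium flux after an EC80 dopamine challenge in inducible HEK293 T-REx D2 cells preexposed to test compound for 180 s.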
# D2 PAM-2: D2 dopamine receptor (human) potentiation | P14416 | HEK293 T-REx D2, calcium flux, EC20 dopamine potentiation | potentiation, % at 10 µM | 340,000 compounds, 0.34% hits | AID 485347;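 active = potentiation over 3 SD above the plate norm, cut at about 30% in these data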
#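 Potentiation of an EC20 dopamine calcium response measured kinetically over 180 s, after a preceding 180 s compound-only read flagging agonists. Cells: inducible Hek293 Trex D2 line, 4000/well, cultured overnight at 30 C before dye loading.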
# D2 ag-2: D2 dopamine receptor (human) agonism; 340,000 compounds, 0.53% hits; AID 485358; HEK293 T-REx D2 cells, calcium flux agonist mode; activation, % at 2 µM; P14416;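 active = activation over 3 SD above normal in the single-dose calcium agonist read, cut at about 30% in these data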
#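 Agonism scored from kinetic calcium signal (1 read/sec, 180 s) following compound pin transfer, after a 10 s baseline. Cells: HEK293 Trex line expressing inducible D2 receptor coupled to calcium, dye-loaded after overnight culture at 30 C.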
# Numbers stand for hits; 0 = inactive; ? = inconclusive; - = not tested or not shown.
SMILES,D2 ag-1,D2 PAM-1,D2 antag,D2 PAM-2,D2 ag-2
Cc1c(N=c2scc(-c3ccccc3)n2CCO)c(=O)n(-c2ccccc2)n1C,0,0,0,0,0
O=C(CCSc1ccc(Br)cc1)Nc1cccnc1,0,0,0,0,0
Cc1nc(-n2nnc3ccccc32)c2c3c(sc2n1)CCCC3,0,0,0,0,0
CS(=O)(=O)c1ccc(-c2sc3cc4c(cc3c2C(=O)NN2CCOCC2)OCO4)cc1,0,0,-,-,-
CCCn1c(C2CCCN2c2nc(C)cs2)nc2cc(Cl)c(Cl)cc21 (configuration not stated),0,0,0,0,0
Cc1ccc(-c2nn(-c3cccc(F)c3)cc2CN2CCN(c3ccccn3)CC2)o1,0,0,80,0,0
Cc1ccccc1NC(=O)C1(C)Cc2ccccc2C(=O)O1 (configuration not stated),0,0,0,33,0
CC1CCCC(C)N1C(=O)CN1C(=O)C(C)(C)Oc2ccc(C(=O)NC3CCCC3)cc21 (configuration not stated),0,0,33,0,0
COc1ccc(C(OCC(O)CNCCc2ccc(S(N)(=O)=O)cc2)c2ccc(OC)cc2)cc1 (configuration not stated),0,0,0,0,0
CN(C)CCCOc1cccc(Cl)c1,0,0,0,0,0
Cc1ccc(C)c(-c2nc3cc(N)ccc3o2)c1,0,0,0,32.8,0
CSc1ccc(CCNC(=O)CCCn2nc(C)c3sc4ccccc4c3c2=O)cc1,-,-,-,0,0
Cc1cc(=O)oc2ccc(OCC(=O)NCc3ccco3)cc12,0,0,0,0,0
CC(C)CCn1c(O)c(N=NC(=O)c2ccco2)c2ccccc21,0,0,31.3,0,0
Cc1ccc(Oc2ncc(CN3CCOCC3)s2)cc1,0,0,0,0,0
O=[N+]([O-])c1nn(-c2ccccc2)n(O)c1=NCCc1ccccc1,?,161,0,0,0
CC(C)(C)c1cc(OC(=O)c2ccncc2)ccc1O,0,69.4,-,0,-
CCC1CCc2sc(C(=O)NC3CCN(Cc4ccccc4)CC3)cc2C1 (configuration not stated),0,0,77,0,0
CCOc1ccccc1NC(=O)Cn1c(=O)n(CCCC(=O)NCCOC)c(=O)c2cc(OC)c(OC)cc21,-,-,-,-,0
COc1ccc(Br)cc1CNc1ccc(O)cc1,0,55,0,-,0
O=C(CN1CCN(Cc2ccc(Cl)cc2)C1=O)NCCCN1CCN(c2ccc(F)cc2)CC1,0,0,0,0,0
CN1CCN(C2Cc3ccccc3Sc3cc(C(F)(F)F)ccc32)CC1 (configuration not stated),0,0,-,-,-
COc1ccccc1NC(=O)CSc1oc(-c2ccc(F)cc2)nc1S(=O)(=O)c1ccc(Br)cc1,-,-,-,0,-
CC(C)(C)n1nc2c(c1NC(=O)Cc1ccc(F)cc1)CSC2,0,0,35,0,0
Cc1nc2c(-c3ccc(F)cc3)c(C)nn2c(C)c1CCC(=O)N1CCOCC1,0,0,0,0,0
SMILES,D2 ag-1,D2 PAM-1,D2 antag,D2 PAM-2,D2 ag-2
CCN(CC)C(=O)CSc1nc(O)c(Cc2ccc(OC)cc2)c(=O)[nH]1,0,0,0,0,0
CCOC(=O)N1CCN(Cc2c(NC(=O)c3ccco3)sc(C)c2C)CC1,0,0,0,-,0
COc1cc(CN2CCN(c3cccc(C)c3C)CC2)cc(OC)c1O,0,0,42,0,0
Cn1nnnc1SCC(=O)Nc1ccc(Br)cc1Cl,0,0,0,44,0
O=C(OCCC12CC3CC(CC(C3)C1)C2)c1ccc(NCc2cc(O)ccc2O)cc1,?,64,-,-,-
COC(=O)c1cc2occc2n1Cc1ccc(Cl)cc1,0,0,0,0,0
CCOC(=O)c1cnn(Cc2cccc(Cl)c2)c1C,0,0,55.8,0,0
CN(C(=O)COC(=O)CN1C(=O)C2CC=CCC2C1=O)c1ccccc1 (configuration not stated),0,0,-,-,-
Cc1ccc2nc(SCC(=O)c3ccc(Cl)cc3)nc(=O)n2c1,0,0,32,0,0
COc1cc2c(cc1OC)CN(Cc1cccs1)CC2,0,0,0,0,0
CC(=O)Nc1ccc(NC(=O)CN2CCN(c3cccc(C(F)(F)F)c3)CC2)cc1,0,0,0,0,0
O=C(NCCN1CCN(c2ccccc2)CC1)Nc1cccc(Br)c1,0,0,0,0,0
NC(=O)CSc1nc2ccccc2c(=O)n1-c1ccccc1,0,0,41,0,0
COc1ccccc1NS(=O)(=O)c1ccc(C(=O)NCC(c2ccco2)N(C)C)cc1 (configuration not stated),0,0,0,0,0
Cc1cc(C(=O)CSc2nnc(-c3ccc(F)cc3)o2)c(C)n1CC1COc2ccccc2O1 (configuration not stated),0,0,41,0,0
CCOc1ccc(N(CC(=O)NCCOc2ccc(C)cc2)S(=O)(=O)c2ccccc2)cc1,0,0,0,0,0
N#Cc1nc(COc2ccccc2Cl)oc1NCc1cccnc1,0,0,40.5,0,0
CC1CCN(S(=O)(=O)c2cccc(C(=O)NC3CCS(=O)(=O)C3)c2)CC1 (configuration not stated),0,0,-,0,0
COc1cc(/C=C(/C#N)c2nc3ccccc3[nH]2)ccc1OCC(=O)Nc1ccccc1C(C)C,0,0,32,0,0
Cc1ccc(-c2ccc3c(c2)O[C@H](CN(C)C(=O)Nc2ccc(C(F)(F)F)cc2)[C@H](C)CN([C@H](C)CO)S3(=O)=O)cc1,0,0,-,-,-
Nc1nnc(CC(=O)N/N=C/c2cccc(OCCOc3ccccc3)c2)s1,0,0,31,0,0
CC(=O)NC(c1cc(Cl)c2cccnc2c1O)C(C)C (configuration not stated),-,-,0,0,0
O=C(CN1CCCCC1)N1CCc2ccccc21,0,0,0,0,0
CSc1ccc(/C=C/C(=O)OCC(=O)N2CCN(S(=O)(=O)c3ccc(C)cc3C)CC2)cc1,0,0,40.6,0,0
CCOC(=O)N1CCN(C(=O)C2CCN(S(=O)(=O)c3cc(C)ccc3OC)CC2)CC1,0,0,33.4,0,0
SMILES,D2 ag-1,D2 PAM-1,D2 antag,D2 PAM-2,D2 ag-2
COc1ccc(N(C(=O)c2ccccc2OC(C)=O)C(C)C2CC2)cc1 (configuration not stated),0,0,30,0,0
COc1ccc(CNC(=O)COC(=O)c2n[nH]c3ccccc23)cc1,0,0,0,0,0
Cc1cc2oc(=O)cc(CSc3nnc(-c4cccs4)o3)c2cc1C(C)C,0,0,36,0,0
O=C(NCc1ccccc1)c1ccc(CSc2nc3cccnc3n2Cc2cccc(F)c2)cc1,-,-,-,0,0
Cc1nn(-c2ccc(N3CCCCC3)nn2)c(C)c1CCC(=O)NCc1ccccc1,-,-,-,0,0
COc1cccc(N2C(=O)C(CC(=O)Nc3ccccc3)N(CCc3sccc3C)C2=O)c1 (configuration not stated),-,-,-,0,0
CC(=O)N1CCC2(CC1)C(C#N)=C(N)Oc1c2sc2nc(C)cc(C)c12,0,0,0,0,0
CCCOc1ccc(C(=O)Nc2ccc(N3CCOCC3)cc2N2CCOCC2)cc1OCC,0,0,-,-,-

# Bioassay records (PubChem)
